PubChem BioAssay (NCATS)
Where “and” joins values, the source holds several entries; their conditions need not be identical. Identical values can stand only once. Records with an inconclusive call do not appear. Where a call stands in place of a potency, no number is given. Calls of active or inactive are those of the source. Unless noted, the call rests on the fitted dose curve; in most records, active means well fitted curve in the direction sought with a large enough effect; inconclusive means small, poorly fitted or top-dose-only effect, or another doubt; inactive means no such curve, though single readings can be large; an effect the other way counts as inactive or inconclusive.

Assays:
[1] = Validation of Assay for Modulators of Lamin A Splicing (AID 1459; active means well fitted curve in the direction sought with a large enough effect in the signal ratio; the % refers to the signal ratio;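 further: cells exposed to compound for two days before reading; ratio rise marks activators and ratio drop marks inhibitors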)
Outline: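 S3 HeLa cells stably expressing a lamin A-EGFP splicing minigene and DsRed2 were seeded at 600 cells/well in Opti-MEM with 2% FBS, pin-dosed, and incubated 48 hrs at 37 °C, 5% CO2. Laser-scanning cytometry (488 nm) gave GFP/RFP total intensity ratio.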

[2] = Counterscreen for APE1 Inhibitors: Fluorescent Dye Displacement Validation Assay (AID 1707); further: potency means the concentration at half of the fitted maximal effect
Outline: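 Counterscreen flags promiscuous DNA binders: compounds displacing ThO from duplex DNA (abasic THF site, 50 nM) reduce 540 nm emission (480 nm excitation). ThO 250 nM final; Tris-HCl pH 7.5 with NaCl, MgCl2 and Tween-20.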

[3] = biological target: Endonuclease 4 (Escherichia coli (strain K12)) (UniProt P0A6C1); experiment: Counterscreen for APE1 Inhibitors: qHTS Validation Assay for Inhibitors of Endonuclease IV (AID 1708)
Outline: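 Conditions: 2 nM enzyme, 50 nM TAMRA/BHQ-2 substrate, pH 7.5 Tris buffer with 2 mM MgCl2, RT. Compound preincubation 15 min; readout three fluorescence reads 60 s apart, third-minus-first.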

[4] = qHTS for differential inhibitors of proliferation of Plasmodium falciparum line 7G8 (AID 1815);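 further: parasite growth measured after three days of incubation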; further: potency means the concentration at half of the fitted maximal effect
[5] = qHTS for differential inhibitors of proliferation of Plasmodium falciparum line GB4 (AID 1816); conditions: Potency: Plasmodium falciparum GB4 proliferation inhibition;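 further: parasite growth measured after 72 h incubation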; further: potency means the concentration at half of the fitted maximal effect
[6] = qHTS for differential inhibitors of proliferation of Plasmodium falciparum line 3D7 (AID 1876); further: potency means the concentration at half of the fitted maximal effect
[7] = biological target: Alpha-galactosidase A (Homo sapiens) (UniProt P06280); experiment: Counterscreen for Glucocerebrosidase Inhibitors: qHTS Assay for Human alpha-Galactosidase at pH 4.5 (AID 992)
Alpha-galactosidase A (Homo sapiens), sequence (P06280 whole entry, looked up): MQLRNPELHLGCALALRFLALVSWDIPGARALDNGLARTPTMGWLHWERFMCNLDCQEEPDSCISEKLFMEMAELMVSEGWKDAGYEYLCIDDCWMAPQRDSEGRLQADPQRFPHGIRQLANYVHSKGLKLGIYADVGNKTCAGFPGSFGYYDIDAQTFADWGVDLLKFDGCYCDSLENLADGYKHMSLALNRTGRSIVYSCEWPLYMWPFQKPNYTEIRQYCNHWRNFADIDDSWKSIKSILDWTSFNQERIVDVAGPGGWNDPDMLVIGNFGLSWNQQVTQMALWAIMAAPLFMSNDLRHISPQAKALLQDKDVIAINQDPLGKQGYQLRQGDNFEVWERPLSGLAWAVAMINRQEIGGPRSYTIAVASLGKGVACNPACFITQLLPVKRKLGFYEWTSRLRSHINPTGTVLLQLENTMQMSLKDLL
Outline: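 Fluorogenic 1536-well qHTS at pH 4.5 (citrate, Tween-20): 2 nM enzyme, 80 uM 4-MU-alpha-galactoside, 20 min room temperature, NaOH/glycine stop. Titration 0.7 nM to 77 uM, data normalized to no-enzyme and full-activity controls, Hill-fitted AC50.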

[8] = biological target: alpha-glucosidase (Oryza sativa, rice) (UniProt Q653V4); experiment: Counterscreen for Glucocerebrosidase Inhibitors: qHTS Assay for Rice alpha-Glucosidase at pH 5.0 (AID 997)
Outline: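 Endpoint fluorogenic assay at pH 5.0: compounds (0.7 nM to 77 uM) titrated against 4 nM rice enzyme and 400 uM 4-MU-alpha-glucoside for 20 min at room temperature; NaOH/glycine stop, read ex 365/em 440 nm, Hill-fitted AC50.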

[9] = biological target: Alpha-galactosidase (Coffea arabica) (UniProt Q42656); experiment: Counterscreen for Glucocerebrosidase Inhibitors: qHTS Assay for Coffee Bean alpha-Galactosidase at pH 5.9 (AID 998)
Alpha-galactosidase (Coffea arabica), sequence (Q42656 whole entry, looked up): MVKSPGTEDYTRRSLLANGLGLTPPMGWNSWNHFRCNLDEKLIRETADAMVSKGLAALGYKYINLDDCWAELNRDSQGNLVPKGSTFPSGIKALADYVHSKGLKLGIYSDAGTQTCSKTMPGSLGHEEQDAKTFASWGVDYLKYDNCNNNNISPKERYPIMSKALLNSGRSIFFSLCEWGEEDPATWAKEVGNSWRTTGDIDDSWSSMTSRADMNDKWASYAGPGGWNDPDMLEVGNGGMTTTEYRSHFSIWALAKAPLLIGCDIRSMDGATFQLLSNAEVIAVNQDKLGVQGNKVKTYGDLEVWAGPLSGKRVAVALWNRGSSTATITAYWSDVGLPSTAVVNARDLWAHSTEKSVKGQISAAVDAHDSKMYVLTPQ
Outline: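 Enzyme 2 nM + cpd (0.7 nM–77 uM titration) + 4-MU-alpha-Gal 80 uM, pH 5.9 citrate/Tween-20, RT 20 min, NaOH/glycine stop pH 10, fluor 365/440. Normalized to no-enzyme and full-activity controls; Hill-fit AC50.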

[10] = qHTS Assay for Lipid Storage Modulators (AID 1519; calls by dose curve); conditions: Drosophila S3 cells, BODIPY lipid droplet/cell ratio, laser cytometry, cells loaded with oleic acid; for activity change, negative = inhibition: at 57.5 µM (top of the series)
Outline: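 Cells seeded at 5,000 per well were treated with compounds over a concentration series and loaded with oleic acid (400 uM, as added). Lipid droplet fluorescence (488 nm excitation, 500-530 nm channel) was read by laser-scanning cytometry and normalized to 20 uM Triacsin C.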

[11] = biological target: DNA repair nuclease/redox regulator APEX1 (Homo sapiens) (UniProt P27695); experiment: qHTS Validation Assay for Inhibitors of the Human Apurinic/apyrimidinic Endonuclease 1 (APE1) (AID 1705; further: potency means the concentration at half of the fitted maximal effect;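 on activity change, negative = inhibition: TAMRA fluorescence gain over two minutes as APE1 cuts a quenched THF abasic duplex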)
DNA repair nuclease/redox regulator APEX1 (Homo sapiens), sequence (P27695 whole entry, looked up): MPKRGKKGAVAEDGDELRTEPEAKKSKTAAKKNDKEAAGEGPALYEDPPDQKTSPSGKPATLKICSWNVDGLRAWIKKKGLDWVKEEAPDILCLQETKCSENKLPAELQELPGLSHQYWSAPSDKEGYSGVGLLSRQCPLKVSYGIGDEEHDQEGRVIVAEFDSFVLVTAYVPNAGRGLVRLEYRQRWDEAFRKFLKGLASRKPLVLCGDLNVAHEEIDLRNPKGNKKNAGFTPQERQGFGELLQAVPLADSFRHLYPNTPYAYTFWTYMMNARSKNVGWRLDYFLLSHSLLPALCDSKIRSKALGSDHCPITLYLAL
Outline: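 Human APE1 was preincubated with compound for 15 min at room temperature, then 50 nM (final) THF-abasic double-stranded DNA substrate bearing 5'-TAMRA and 3'-BHQ-2 was added. Incision-driven fluorescence rise (ex 525/em 598 nm) was read kinetically.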

[12] = Cell Viability - LYMP2-010 (AID 981);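 further: cells exposed to compound for 24 hours at 37 °C; nearly all actives have a fitted effect of over 55% in size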
Outline: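 Steps: seed 2500 LYMP2-010 cells per well; incubate 5 hr at 37 C; add compound; incubate 24 hr at 37 C; add CellTiter-Glo, wait 30 min at room temperature; read luminescence. Concentration-response fitted to Hill equation for AC50.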

[13] = Cell Viability - LYMP2-012 (AID 982);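 further: cellular ATP by luciferase luminescence where a drop means cytotoxicity; cells exposed to compound for one day before reading; nearly all actives have a fitted effect of over 55% in size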
[14] = Cell Viability - LYMP2-014 (AID 983);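 further: cells exposed to compound for 24 h at 37 °C; nearly all actives have a fitted effect of over 50% in size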
Outline: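 Cells are plated at 2500/well and left 5 hr at 37 C. Compounds are added across a concentration range and incubated 24 hr at 37 C in complete medium. CellTiter-Glo is added, and luminescence is read after 30 min at room temperature.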

[15] = Cell Viability - LYMP2-016 (AID 984);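 further: cells exposed to compound for 24 hours at 37 °C; nearly all actives have a fitted effect of over 55% in size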
Outline: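 Human lymphoblastoid cells (LYMP2-016), 2500/well in complete medium, preincubated 5 hr at 37 C, then compound-treated 24 hr at 37 C. Intracellular ATP read by CellTiter-Glo luminescence after 30 min at room temperature; AC50 from Hill-equation concentration-response fits.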

[16] = Cell Viability - LYMP2-018 (AID 985);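 further: compound exposure lasted 24 hr at 37 °C; nearly all actives have a fitted effect of over 50% in size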
Outline: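 Seed 2500 lymphoblastoid cells per well, incubate 5 hr at 37 C, add compound and incubate 24 hr at 37 C, add CellTiter-Glo, wait 30 min at room temperature, then read luminescence.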

[17] = Cell Viability - LYMP2-020 (AID 986);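 further: cells exposed to compound for 24 h at 37 °C; nearly all actives have a fitted effect of over 55% in size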
Outline: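 Seed 2500 cells per well and incubate 5 hr at 37 C. Add compounds at a concentration series and incubate 24 hr at 37 C. Add CellTiter-Glo, wait 30 min at RT, read luminescence, and fit a Hill curve for AC50.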

[18] = Cell Viability - LYMP2-022 (AID 987); further: nearly all actives have a fitted effect of over 55% in size
Outline: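 Cells were seeded at 2500 per well, rested 5 hr at 37 C, and treated with titrated compounds for 24 hr at 37 C. Cellular ATP was then quantified by luciferase luminescence, and AC50 values were derived from Hill-modelled concentration-response curves.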

[19] = Cell Viability - LYMP2-024 (AID 988); further: nearly all actives have a fitted effect of over 60% in size
Outline: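 qHTS cytotoxicity, human lymphoblastoid line, complete medium; 24 h cpd treatment, 37 C; CellTiter-Glo ATP luminescence readout; tetraoctylammonium bromide positive control; AC50 via Hill fit.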

[20] = Cell Viability - LYMP1-002 - Assay at 24 hr (AID 993)
Outline: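 Acute toxicity is measured as concentration-dependent loss of cellular ATP in a human lymphoblastoid line (Coriell LYMP1-002) after 24 h treatment in complete medium. ATP is quantified by luciferase luminescence and AC50 derived by Hill modelling.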

[21] = measured here: cell count channel max response
[22] = measured here: lipid channel max response

CC(N)[C@H](O)c1ccc(O)c(O)c1 (some centres undefined)
outcome [1]: inactive
Potency [2]: inactive
Potency [3]: inactive
Potency [4]: inactive
Potency [5]: inactive
Potency [6]: inactive

CCCN(CCC)[C@H]1CCc2c(F)ccc(O)c2C1
outcome [7]: inactive
outcome [8]: inactive
outcome [9]: inactive
outcome [1]: inactive
Potency [2]: inactive
Potency [3]: inactive
Potency [4]: 1 µM (active)
Potency [5]: 0.501 µM (active)
Potency [6]: 2 µM (active)

COc1ccc(OC)c(C(O)C(C)N)c1 (centres undefined)
activity change, negative = inhibition [10]: 12.3% (inactive) and -2.22% (inactive)
max response [10, 21]: 8.8% and 28.9%
max response [10, 22]: 25.1% and 26.8%
Potency [11]: inactive
Potency [2]: inactive
Potency [3]: inactive
Potency [4]: inactive
Potency [5]: inactive
Potency [6]: inactive

C=CCN1CC[C@]23c4c5ccc(O)c4O[C@@H]2/C(=N/N=C2\CC[C@@]4(O)C6Cc7ccc(O)c8c7[C@@]4(CCN6CC=C)[C@@H]2O8)CC[C@@]3(O)C1C5
Potency [11]: inactive
Potency [2]: inactive
Potency [3]: inactive
Potency [4]: 2.51 µM (active)
Potency [5]: 3.16 µM (active)
Potency [6]: 2.24 µM (active)

[N-]=[N+]=CC(=O)OCC(N)C(=O)O (centres undefined)
activity change, negative = inhibition [10]: 10.5% (inactive)
max response [10, 21]: 14.1%
max response [10, 22]: 29.9%

NC(Cc1cc(O)c(O)cc1O)C(=O)O (centres undefined)
outcome [1]: inactive
Potency [11]: 0.112 µM (active)
Potency [2]: 7.94 µM (active)
Potency [5]: inactive
Potency [6]: inactive

CCS(=O)(=O)Nc1cccc(C(=C2CCCCC2)c2cnc[nH]2)c1
outcome [7]: inactive
outcome [8]: inactive
outcome [9]: inactive
activity change, negative = inhibition [10]: 1.44% (inactive)
max response [10, 21]: 56.8%
max response [10, 22]: 58%
Potency [11]: inactive
Potency [2]: inactive
Potency [4]: 7.08 µM (active)
Potency [5]: 12.6 µM (active)
Potency [6]: 11.2 µM (active)

ClC1C(Cl)C(Cl)C(Cl)C(Cl)C1Cl (centres undefined)
activity change, negative = inhibition [10]: 9.37% (inactive)
max response [10, 21]: 11.2%
max response [10, 22]: 20.6%

NC(=O)c1ccc(OCC(O)CN2CC=C(c3ccc(F)cc3)CC2)cc1 (centres undefined)
Potency [11]: inactive
Potency [2]: inactive
Potency [3]: inactive
Potency [5]: 10 µM (active)
Potency [6]: 11.2 µM (active)

NC(CCCCCP(=O)(O)O)C(=O)O (centres undefined)
activity change, negative = inhibition [10]: 0.489% (inactive)
max response [10, 21]: -0.44%
max response [10, 22]: -0.15%
Potency [11]: inactive
Potency [2]: inactive
Potency [3]: inactive
Potency [4]: inactive
Potency [5]: inactive
Potency [6]: inactive

CC1(C(=O)O)C2CCC(O2)C1(C)C(=O)O (centres undefined)
Potency [11]: inactive
Potency [2]: inactive
Potency [3]: inactive
Potency [4]: 3.55 µM (active)
Potency [5]: 3.16 µM (active)
Potency [6]: 2.24 µM (active)

CC(C)(C)c1cc(C=C(C#N)C#N)cc(C(C)(C)C)c1O
outcome [7]: inactive
outcome [8]: inactive
outcome [9]: inactive
Potency [11]: inactive
Potency [2]: inactive
Potency [3]: inactive
Potency [4]: 1.12 µM (active)
Potency [5]: 0.891 µM (active)
Potency [6]: 0.708 µM (active)

CCCC(C)C1(CC)C(=O)NC(=O)NC1=O (centres undefined)
activity change, negative = inhibition [10]: 5.49% (inactive)
max response [10, 21]: -11.5%
max response [10, 22]: -3.32%

C=CCC1(C(C)CCC)C(=O)N=C(S)NC1=O (centres undefined)
activity change, negative = inhibition [10]: 5.57% (inactive)
max response [10, 21]: 14.6%
max response [10, 22]: 20.4%

O=C1CCO1
Potency [12]: inactive
Potency [13]: inactive
Potency [14]: inactive
Potency [15]: inactive
Potency [16]: inactive
Potency [17]: inactive
Potency [18]: inactive
Potency [19]: inactive
Potency [20]: inactive
activity change, negative = inhibition [10]: 5.6% (inactive)
max response [10, 21]: 8.02%
max response [10, 22]: 16.6%
